Source: PubChem BioAssay
HSV replic up – HSV replication enhancement; HSV replication augmentation in cells, fold increase; maximum fold increase; 220,000 tested, 0.005% active; AID 1956; in the data active means maximum fold increase above about 1.5; inconclusive means no clear call, values can overlap the other calls; tested in PC3 cells
Measles CPE – protection of cells from measles virus. Measles virus-infected cells, CPE protection, absorbance. 140,000 tested, 1.5% active. protection (pct of control), % at 4 µM; in the data active means protection mostly above about 24%, no sharp cut-off; inactive means mostly below about 26%
ROMK mod – modulators of human ROMK potassium channel | Tet-inducible ROMK, thallium flux fluorescence; actives lie on both sides | B-score at 10 µM | 130,000 tested, 2% active;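 active means signal ratio slope over the read window, or its plate-corrected B-score, at least 3 SD from the plate mean, either direction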;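 further: B-score of the F/F0 ratio slope over 7 to 12 s after thallium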
Cl transport mod – modulators of human KCC2 chloride dependent transport | Q9H2X9 | KCC2 cells, thallium flux FluoZin-2 fluorescence | B-score of Tl+ flux slope (higher = more flux/activation; lower = inhibition) at 10 µM | 190,000 tested, 2.2% active | AID 1456;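 active means thallium flux slope and its plate-corrected score both differing from the plate sample mean at a set confidence after two filtering rounds, in either direction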;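 further: slope of fluorescence scaled to starting intensity during 10 to 20 s after thallium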
Arbovirus anti – blocks arbovirus infection. 200,000 tested, 0.37% active. inhibition, % at 10 µM. arbovirus infection cell-based antiviral screen; in the data active means inhibition above about 30%
KCC2 sec1 – confirmation of human KCC2 transport modulators; shares compounds with Cl transport mod; 3,700 tested, 15% active; HEK293-KCC2, thallium flux, FluoZin2 fluorescence; stronger effect = higher value; AID 1713; normalised thallium flux (F/F0 slope) at 10 µM;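 active means thallium flux slope above the same plate's solvent-only control mean plus 3 SD; inconclusive means the two replicate wells disagree; inactive means no significant difference from solvent-only control wells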
KCC2 bumet counter – bumetanide-insensitive thallium flux in KCC2 cells with ouabain, counter-screen. shares compounds with Cl transport mod. HEK293-KCC2 + bumetanide/ouabain, thallium flux FluoZin2; stronger effect = higher value. normalized thallium flux at 10 µM. 3,700 tested, 49% active. AID 1714;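 active means thallium entry rate above the same plate's blocked-transporter control wells by more than 3 SD; inconclusive means the two repeat wells disagree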;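 further: raw slope of fluorescence over initial fluorescence between 10 and 20 s after thallium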
KCC2 sec2 – KCC2 (human) modulation, second secondary assay. shares compounds with Cl transport mod. HEK293-KCC2, thallium flux FluoZin2 fluorescence; actives lie on both sides; F/F0 rise rate, 10–20 s post-thallium. normalized thallium flux at 10 µM. 3,700 tested, 23% active. AID 1715;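 active means thallium flux slope more than 3 SD above or below the plate's solvent-only control mean, mostly below; inconclusive means the two repeat wells disagreed; inactive means no significant shift from solvent-only controls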;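 further: raw slope with 0.1% DMSO as baseline and bumetanide as block control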
HEK293 Tl flux – counter-screen for KCC2 modulators: effect in parental HEK293 cells; thallium flux rate (normalised fluorescence) at 10 µM; shares compounds with Cl transport mod; AID 1716; thallium flux FluoZin2, ouabain; baseline-ratio fluorescence slope, 10–20 s after thallium; 3,700 tested, 46% active;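 active means thallium flux rate significantly above the same plate's solvent-only control wells, beyond their mean plus 3 SD; inconclusive means the two replicate wells gave conflicting results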
KCC2 ouabain – modulates human KCC2 on retest with ouabain | shares compounds with Cl transport mod | HEK293-KCC2, thallium flux FluoZin2 fluorescence; bidirectional: low = inhibitor, high = activator | raw Tl+ flux slope (below DMSO = inhibition, above = activation) at 10 µM | 3,700 tested, 48% active;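 active means thallium flux slope beyond 3 SD from same-plate DMSO control mean in most replicates, usually higher, sometimes lower; inconclusive means repeat tests gave conflicting results; inactive means no significant difference from controls in most replicates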;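 further: slope of initial-normalized fluorescence between seconds 10 and 20 after thallium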
HEK counter2 – counter-screen for KCC2 modulators: effect in parental HEK293 cells. shares compounds with Cl transport mod. thallium flux FluoZin-2 fluorescence slope. thallium flux slope at 10 µM. 3,700 tested, 33% active. AID 1718;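 active means thallium flux slope above the same plate's solvent-control mean plus 3 SD in both duplicate wells; inconclusive means duplicate wells that disagreed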;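 further: run without ouabain in cells lacking the KCC2 cotransporter; slope of fluorescence scaled to its starting value between 10 and 20 s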
Numbers without * were called inactive; i = inactive; ? = inconclusive; nt = no result shown. An excerpt weighted towards active compounds, which were near 4% of everything screened.

SMILES	HSV replic up	Measles CPE	ROMK mod	Cl transport mod	Arbovirus anti	KCC2 sec1	KCC2 bumet counter	KCC2 sec2	HEK293 Tl flux	KCC2 ouabain	HEK counter2
CCCN1C2CCCC1CC(NC(=O)Nc1cccc(C(C)=O)c1)C2 (stereo unspecified)	i	11.8	nt	-0.229	1.8	nt	nt	nt	nt	nt	nt
O=c1oc(-c2ccc(F)cc2)nc2ccsc12	i	2.1	0.693	nt	-7.8	0.00605	0.00502	0.0316	?	0.0168*	0.01
CCOc1ccccc1N1CN(C2CCCCC2)CNC1=S	i	nt	nt	0.95	nt	nt	nt	nt	nt	nt	nt
Cc1ccc(-n2cccc2/C=C2\C(=N)N3N=C(C(C)C)SC3=NC2=O)cc1	i	nt	0.412	7.12*	32.4*	0.00685	0.0367*	?	0.0298*	0.0312*	0.0171*
CCOC(=O)c1c(NC(=S)Nc2cc([N+](=O)[O-])ccc2OC)sc2c1CCCCC2	i	5.4	nt	1.03	-1.6	nt	nt	nt	nt	nt	nt
c1ccc(N2CCN(c3nnnn3-c3ccccc3)CC2)cc1	i	7.4	-0.839	0.00803	-3.1	nt	nt	nt	nt	nt	nt
Cc1nc(-c2ccc(NC(=O)CC(C)C)cc2)cs1	i	13.2	0.314	-0.938	-4.0	nt	nt	nt	nt	nt	nt
COc1ccccc1NC(=O)CN1C(=O)NC(CC(C)C)C1=O (stereo unspecified)	i	0.8	nt	-5*	7.7	0.0112	0.00715	0.0348	0.00411	0.0201	0.0115
N#Cc1c(-c2ccc(Cl)cc2)ccnc1N1CCOCC1	i	nt	-0.328	-1.21	-5.1	nt	nt	nt	nt	nt	nt
COc1ccc(/C=N/NC(=S)Nc2ccccc2)cc1	i	nt	-0.506	9.05*	-1.2	0.00942	0.0306*	0.0317	0.01*	?	0.00954
COC(=O)c1cn(C(=O)/C=C/c2ccc(OC)c(OC)c2)c2ccccc12	i	nt	0.297	0.54	-1.1	nt	nt	nt	nt	nt	nt
Cc1cccc(C)c1NC(=S)N=Nc1c(O)n(C)c2ccc(S(=O)(=O)N3CCOCC3)cc12	i	4.3	-1.58	4.38*	-3.2	0.0104	0.0272*	0.035	0.012*	0.0275	0.0118*
CN(C)S(=O)(=O)c1ccc(Cl)c(C(=O)Nc2nc3ccccc3[nH]2)c1	i	nt	0.568	nt	-1.4	0.00655	0.00498	0.022*	0.0077	0.0133*	0.0103
COC(=O)/C=C/c1oc2ccccc2c1C	i	nt	-0.149	0.871	0.7	nt	nt	nt	nt	nt	nt
CC(C)c1nc2c(c(=O)c3ccccc3n2C)c(=O)n1CCc1ccccc1	i	nt	nt	-4.38*	nt	0.00999	0.022*	0.0316	0.0124*	0.0207	0.0106
CC(CNS(=O)(=O)c1ccccc1)(c1ccccc1)N1CCCCC1 (stereo unspecified)	i	nt	nt	-0.976	nt	nt	nt	nt	nt	nt	nt
O=C(O)c1cc([N+](=O)[O-])ccc1NCc1ccccc1Cl	i	nt	1.91	-4.53*	26.0	?	0.00558*	0.0225*	?	0.0115*	0.00992
Clc1ccc(OCc2cn3ccccc3n2)c2ncccc12	i	nt	0.112	-3.74*	-5.1	0.00621	0.0063	0.0301	0.00662	0.0173	0.00955
COCCNC(=O)c1cc(Br)ccc1Cl	i	8.1	0.17	-4.51*	3.3	0.0109	0.0354*	0.0325	0.0191*	0.0284	?
Cc1ccc(CNC(=O)CCCCn2c(=O)[nH]c3ccsc3c2=O)cc1	i	nt	0.933	0.338	-1.5	nt	nt	nt	nt	nt	nt
N#Cc1c2n(c3c(=O)n(Cc4ccc(Cl)cc4)cnc13)CCCCC2	i	30.7	0.212	nt	1.8	0.00517	0.00441	0.0234*	?	0.0137*	0.0102
CCOC(=O)CSc1ncnc2c1nnn2-c1ccc(F)cc1	i	5.5	0.0401	nt	-1.2	nt	nt	nt	nt	nt	nt
COC(=O)c1cccc(C23CC4(C2)[C@H](CN(Cc2cccnc2)[C@@H]4c2ccccc2)C3c2ccc(C(F)(F)F)cc2)c1 (stereo partly specified)	i	nt	nt	-3.21*	nt	?	0.0085*	0.0318	0.00872	0.0224	0.0106
CN(C(=O)COC(=O)/C=C/c1ccc(S(=O)(=O)N2CCc3ccccc32)cc1)C1CCS(=O)(=O)C1 (stereo unspecified)	i	nt	0.193	0.777	-4.0	nt	nt	nt	nt	nt	nt
O=C(NCc1ccccn1)C(=O)N/N=C/c1ccc2c(c1)OCO2	i	nt	nt	0.156	8.1	nt	nt	nt	nt	nt	nt
SMILES	HSV replic up	Measles CPE	ROMK mod	Cl transport mod	Arbovirus anti	KCC2 sec1	KCC2 bumet counter	KCC2 sec2	HEK293 Tl flux	KCC2 ouabain	HEK counter2
Cc1ncccc1C(=O)N1CCCC(CNC(=O)c2ccc(-c3ccccc3)cc2)C1 (stereo unspecified)	i	nt	0.836	-4.39*	3.6	0.0107	0.00568	?	0.00811	0.0167*	0.0109
O=C(OCCCCN1C(=O)c2ccccc2C1=O)c1n[nH]c2ccccc12	i	4.9	nt	-2.92*	4.7	0.00476	0.00674*	0.0282	?	?	0.0105
CC(C)NCC(O)c1cc(O)cc(O)c1 (stereo unspecified)	i	nt	nt	-2.77*	nt	0.00694	0.00594*	0.0287	?	0.0177	0.0117
CCN(CC)c1ccc(NC(=S)NC(=O)c2ccco2)cc1	i	nt	1.48	69.4*	-12.3	0.0431*	0.171*	?	?	0.115*	?
O=C(COC(=O)CCC(=O)c1cccs1)NC(=O)c1ccc(OC(F)F)cc1	i	nt	-1.04	-0.658	8.1	nt	nt	nt	nt	nt	nt
O=C(NCCc1ccccc1)c1nc2nc(-c3cccs3)cc(C(F)(F)F)n2n1	i	2.9	-0.0805	-2.53*	-4.1	0.00738	0.00661	0.0284	0.00692	0.0193	0.00961
COc1ccccc1-c1nc(C#N)c(N2CCC(Cc3ccccc3)CC2)o1	i	5.0	-0.275	nt	7.2	0.00917	0.00599	?	0.0083	0.0191*	0.0112
COC(=O)c1ccc(NC(=O)Nc2ccc(OC)cc2)cc1	i	nt	-0.401	0.624	3.1	nt	nt	nt	nt	nt	nt
Cc1cc(/C=C2\SC(=S)NC2=O)cc(C)c1O	i	nt	nt	7.6*	nt	0.00603	0.036*	0.0272	0.0204*	0.0275*	0.0204*
O=C(O)c1ccc(NC(=S)NC(=O)c2cccc(COc3ccccc3)c2)cc1	i	nt	1.25	-3.73*	1.6	0.00834	?	0.0343	0.00395	?	0.011
CCCCNC(=O)c1onc(CSc2cccc3ccccc23)c1C(=O)O	i	15.3	nt	-4.76*	15.4	0.00732	0.00596	0.0295	?	0.0179*	0.00939
